The text below walks through data of PubChem BioAssay (Tox21).

A number with no mark means an inactive call. Results filed as inconclusive are left out. Activity calls are given as the source filed them. Unless noted, the call rests on the fitted dose curve; in most records, active means well fitted curve in the direction sought with a large enough effect in the repeat runs; inconclusive means weak or mixed curves; inactive means flat fitted curve, though single readings scatter.

A short description of assay [1]: qHTS assay to test for compound auto fluorescence at 535 nm (green) in HEK293 cells (AID 720680). (Quantitative high-throughput screening tests each substance at several concentrations.)
Assay [2] is described as follows: qHTS assay to test for compound auto fluorescence at 460 nm (blue) in HEK293 cell free culture (AID 720681). A digest of the protocol: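 Blue fluorescence (Ex 405/Em 460 nm, triamterene-equivalent) was read immediately after pin transfer of compound or DMSO into medium (DMEM, 10% FBS) without cells.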
A short description of assay [3]: qHTS assay to test for compound auto fluorescence at 535 nm (green) in HEK293 cell free culture (AID 720682). The gist of the method:
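Fluorescein serves as the green reference fluorophore; each compound's intrinsic emission at 535 nm (excitation 485 nm) is reported as an equivalent amount of that dye, measured in serum-containing DMEM without cells.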

The nature of assay [4]: qHTS assay to test for compound auto fluorescence at 590 nm (red) in HEK293 cell free culture (AID 720683). The gist of the method:
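Red-channel autofluorescence of compounds in culture medium (DMEM, 10% FBS), no cells, measured at 540/590 nm. Rose Bengal sodium is the reference fluorophore for equivalence.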

A short description of assay [5]: qHTS assay to test for compound auto fluorescence at 590 nm (red) in HepG2 cell free culture (AID 720684). A digest of the protocol: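 Steps: dispense MEM/10% FBS medium, no cells; pin compound or DMSO vehicle; read red channel, Ex/Em 540/590 nm. Output given as Rose Bengal sodium equivalents.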
A short description of assay [6]: qHTS assay to test for compound auto fluorescence at 460 nm (blue) in HepG2 cell free culture (AID 720685). A digest of the protocol:
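Compound (23 nL) or DMSO pinned into cell-free MEM with 10% FBS; blue fluorescence read at 405/460 nm excitation/emission, expressed as auto-fluorescence equivalency to triamterene.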

Assay [7] in a line: qHTS assay to test for compound auto fluorescence at 460 nm (blue) in HepG2 cells (AID 720687). A digest of the protocol:
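Blue-channel autofluorescence (Ex/Em 405/460 nm, triamterene-equivalent) was measured after 1 hr compound exposure at 37 C, 5% CO2. Cells were HepG2, plated overnight at 37 C in MEM plus 10% FBS.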

The target of assay [8] is Glucocorticoid receptor (Homo sapiens) (UniProt P04150). Briefly: qHTS assay to identify small molecule agonists of the glucocorticoid receptor (GR) signaling pathway (AID 720691; active means well fitted activation curve with a large enough effect in the signal ratio in the repeat runs, not every such curve was filed as active; the % refers to the signal ratio; further: potency means the concentration at half of the fitted maximal effect). The gist of the method: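 Beta-lactamase reporter activity, read as fluorescence intensity, was measured in GR-bla HeLa cells exposed to compounds for 18 h at 37 C and then loaded with LiveBLAzer B/G FRET substrate for 2 h at room temperature.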

The nature of assay [9]: qHTS assay to test for compound auto fluorescence at 535 nm (green) in HepG2 cell free culture (AID 720686).
The target in assay [10] is Glucocorticoid receptor (Homo sapiens) (UniProt P04150). Briefly: qHTS assay to identify small molecule antagonists of the glucocorticoid receptor (GR) signaling pathway (AID 720692; active means well fitted inhibition curve with a large enough effect in the signal ratio in the repeat runs, not every such curve was filed as active; the % refers to the signal ratio; further: potency means the concentration at half of the fitted maximal effect). The gist of the method: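 Fluorescence from cleaved LiveBLAzer B/G FRET substrate reports GRE-driven beta-lactamase in HeLa cells; compounds are tested against 5 nM dexamethasone (final) over 18 h at 37 C, substrate incubation 2 h at room temperature.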

Chain of Glucocorticoid receptor (Homo sapiens) (P04150 whole entry, looked up): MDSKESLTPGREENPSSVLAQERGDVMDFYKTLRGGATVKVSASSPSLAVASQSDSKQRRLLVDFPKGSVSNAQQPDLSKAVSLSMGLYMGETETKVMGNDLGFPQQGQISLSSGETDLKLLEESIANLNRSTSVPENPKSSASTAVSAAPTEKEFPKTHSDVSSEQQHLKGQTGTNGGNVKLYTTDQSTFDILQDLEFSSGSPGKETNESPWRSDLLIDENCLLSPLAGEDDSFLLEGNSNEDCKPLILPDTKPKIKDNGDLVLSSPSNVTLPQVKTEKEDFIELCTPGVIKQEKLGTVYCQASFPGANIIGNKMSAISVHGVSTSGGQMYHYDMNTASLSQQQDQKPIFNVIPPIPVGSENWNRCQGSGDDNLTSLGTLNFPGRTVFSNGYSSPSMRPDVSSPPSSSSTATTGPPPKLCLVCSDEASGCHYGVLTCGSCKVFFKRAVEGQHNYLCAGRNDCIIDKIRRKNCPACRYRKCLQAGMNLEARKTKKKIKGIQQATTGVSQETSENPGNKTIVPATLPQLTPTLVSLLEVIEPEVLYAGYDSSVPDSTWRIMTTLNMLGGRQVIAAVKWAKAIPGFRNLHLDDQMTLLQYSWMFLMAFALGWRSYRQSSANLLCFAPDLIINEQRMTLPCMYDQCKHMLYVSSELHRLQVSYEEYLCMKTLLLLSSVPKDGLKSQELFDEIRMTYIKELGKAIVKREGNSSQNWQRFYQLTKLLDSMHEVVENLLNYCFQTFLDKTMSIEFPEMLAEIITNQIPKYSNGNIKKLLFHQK

For `CCCC(=O)O[C@]1(C(=O)COC(=O)CC)CC[C@H]2[C@@H]3CCC4=CC(=O)CC[C@]4(C)[C@H]3[C@@H](O)C[C@@]21C`, the outcome in assay [1], in [3], in [4] and in assay [5] was inactive. For the same compound, the Potency entry in [2], in assay [6] and in assay [7] was “inactive” in each case. Further, in [8], the Potency is 0.301 µM (active).

For the compound `Cc1cc2nc3ccc(=[N+](C)C)cc-3sc2cc1N`, the outcome in assay [1], in assay [3], in assay [4] and in assay [5] was inactive. For the same compound, the Potency result in assay [2], in [6] and in assay [7] was “inactive” each time.

In the case of `O=C(O)c1ccc(CO)o1`, the compound was classed as inactive in assay [1], in assay [3], in [4], in assay [5] and in assay [9]. The Potency result in [2], in assay [6], in [7] and in assay [10] was “inactive” each time.

Turning to `CCOC(=O)/C=C/C(=O)O`, the compound was classed as inactive in assay [1], in assay [3], in [4] and in [5]. In addition, the Potency entry in [2], in assay [6] and in assay [7] was “inactive” throughout.

Regarding `CCC(C(=O)OCCN(CC)CC)c1ccccc1` (stereo not given), the compound was called inactive in assay [1], in assay [3], in assay [4], in assay [5] and in [9]. Further, the Potency entry in assay [2], in assay [6], in [7] and in [10] was “inactive” each time.

Take `CC(C)(C)CC(C)(C)c1ccc(OCCO)cc1`: the result in assay [1], in assay [3], in [4] and in [5] was inactive. Further, the Potency result in [2], in assay [6], in assay [7] and in assay [8] was “inactive” each time.

With `CCN(Cc1cccc(S(=O)(=O)O)c1)c1ccc(C(=C2C=CC(=[N+](CC)Cc3cccc(S(=O)(=O)[O-])c3)C=C2)c2ccccc2)cc1`, the compound was classed as inactive in assay [1], in assay [3], in assay [4] and in assay [5]. In addition, the Potency entry in assay [2], in assay [6] and in assay [7] was “inactive” in each case.

As to `O=[N+]([O-])c1cccc(S(=O)(=O)NCCNS(=O)(=O)c2cccc([N+](=O)[O-])c2)c1`, the call in assay [1], in assay [3], in [4], in assay [5] and in assay [9] was inactive. The Potency entry in [2], in [6], in assay [7] and in assay [10] was “inactive” in each case.

With `COCc1c(C(C)C)nc(C(C)C)c(/C=C/[C@@H](O)C[C@@H](O)CC(=O)O)c1-c1ccc(F)cc1`, the call in [1], in assay [3], in assay [4], in assay [5] and in assay [9] was inactive. Also, the Potency result in assay [2], in assay [6] and in assay [7] was “inactive” throughout. Further, the Potency in [10] is 3.38 µM (active).

For `CCCCCC=CCC=CCCCCCCCC(=O)OCC`, the compound was classed as inactive in [1], in [3], in assay [4], in assay [5] and in assay [9]. In addition, the Potency entry in [2], in assay [6], in assay [7], in assay [8] and in assay [10] was “inactive” throughout.

In the case of `C=CC(=C)CCCC(C)(C)OC(C)=O`, the compound was classed as inactive in assay [1], in assay [3], in assay [4], in assay [5] and in assay [9]. Moreover, the Potency result in [2], in assay [6], in assay [7] and in [10] was “inactive” throughout.

Regarding `O=C(CCCN1CCN(c2ccc(F)cc2)CC1)NC1c2ccccc2CSc2ccccc21` (stereo not given), the result in assay [1], in assay [3], in assay [4], in assay [5] and in assay [9] was inactive. Also, the Potency entry in assay [2], in assay [6], in assay [7], in [8] and in [10] was “inactive” throughout.

As to `CCC(C(=O)OCCOCCN(CC)CC)c1ccccc1` (stereo not given), the outcome in [1], in assay [3], in assay [4], in assay [5] and in assay [9] was inactive. Also, the Potency result in assay [2], in [6], in assay [7] and in assay [10] was “inactive” throughout.

Consider `C[Si]1(C)O[Si](C)(C)O[Si](C)(C)O1`, for which the compound was classed as inactive in [1], in assay [3], in assay [4] and in [5]. Moreover, the Potency result in assay [2], in assay [6] and in assay [7] was “inactive” throughout.

Turning to `CO[Si](C)(OC)OC`, the result in assay [1], in [3], in assay [4], in [5] and in assay [9] was inactive. The Potency entry in assay [2], in assay [6], in [7] and in assay [10] was “inactive” each time.

On to `c1cnc2c(n1)CCCC2`, for which the compound was called inactive in [1], in assay [3], in assay [4] and in assay [5]. Besides, the Potency entry in assay [2], in [6] and in [7] was “inactive” throughout.

Turning to `Cc1ccc(Nc2nccc(N(C)c3ccc4c(C)n(C)nc4c3)n2)cc1S(N)(=O)=O`, the compound was classed as inactive in assay [1], in [3], in assay [4] and in assay [5]. In addition, the Potency entry in assay [2], in assay [6] and in assay [7] was “inactive” in each case.

As for `COCC(O)CO` (stereo not given), the outcome in assay [1], in assay [3], in assay [4], in assay [5] and in assay [9] was inactive. The Potency entry in assay [2], in [6], in assay [7] and in assay [10] was “inactive” in each case.
